Calls of active or inactive are those of the source. Rule for the calls: active = hit-call score of the fitted dose curve at least 0.9, where 1 is the maximum; inactive = score below 0.9.

One may read the AC50 as the concentration at which the activity in the assay is half-maximal.

The nature of the assay: ATG_Sox_CIS: Attagene CIS-FACTORIAL HepG2 Assay for human SRY-box transcription factor (SOX) (AID 2282960). The note with it: HepG2 Attagene cis-factorial SOX reporter, mRNA; actives raise or lower the signal. As for the experimental part:
ATG_CIS is a cell-based, multiplexed-readout assay that uses HepG2, a human liver cell line, with measurements taken at 24 hours after chemical dosing in a 24-well plate.ATG_Sox_CIS is one of 52 assay component(s) measured or calculated from the ATG_CIS assay. It is designed to make measurements of mRNA induction, a form of inducible reporter, as detected with fluorescence intensity signals by Reverse transcription polymerase chain reaction (RT-PCR) and Capillary electrophoresis technology.Data from the assay component ATG_Sox_CIS was analyzed into 1 assay endpoint. This assay endpoint, ATG_Sox_CIS, was analyzed with bidirectional fitting relative to DMSO as the negative control and baseline of activity. Using a type of inducible reporter, measures of mRNA for gain or loss-of-signal activity can be used to understand the reporter gene at the transcription factor-level as they relate to the gene SOX1. Furthermore, this assay endpoint can be referred to as a primary readout, because this assay has produced multiple assay endpoints where this one serves a reporter gene function. To generalize the intended target to other relatable targets, this assay endpoint is annotated to the dna binding intended target family, where the subfamily is HMG box protein.
Human liver HepG2 cells are transiently transfected with multiple reporter transcription units (MRTUs) in 6-well plates using FuGene 6 reagent (Roche; 3 ml FuGene/1 mg DNA). The MRTU constructs are regulated by a cis-regulating element (promoter). […] A major difference between the CIS and TRANS system is that in CIS activities of endogenous TFs are measured, whereas the TRANS assay evaluates changes in activities of exogenous, chimeric NR-Gal4 proteins. […] At the end of 24 hour incubation, total RNA was isolated using TriZol reagent (Invitrogen). The isolated RNA is then reverse-transcribed using oligo(dT) primer and Mo-MLV reverse transcriptase (Invitrogen) with DNAse I (Ambion) treatment for 30 min. The one-tenth of the produced cDNA was amplified by PCR using Taq DNA polymerase (Invitrogen) and two reporter sequence-specific primers. The PCR products were fluorescently labeled by primer extension with 6-arboxyfluorescein (6-FAM) 5'-labeled reporter sequence-specific primer (2 min at 95 C, 20 s at 68 C and 10 min at 72 C) and these products were digested with 5U of HpaI (New England Biolabs) for 2h at 37 C. The fragments were purified using Qiaquick PCR columns (Qiagen), analyzed on an ABI 3130xL genetic analyzer (Applied Biosystems) with peak positions identified by using a set of X-rhodamine (ROX)-labeled MapMarker1000 molecular weight standards (BioVentures). The raw capillary electrophoresis data was processed using Attagraph software (Attagene).
Consider `COC(=O)c1c(Cl)c(Cl)c(C(=O)OC)c(Cl)c1Cl`, for which the compound was called inactive.
For `COC(=O)CC(=O)OC`, the result was inactive.
Still for that read-out and setting: the entry for `Clc1nc(Cl)c(Cl)c(Cl)c1Cl` is “inactive”; for `CC(C)CC(C)(O)C#CC(C)(O)CC(C)C` (stereo not given) it is “inactive”.
Take `O=C1CCCCCN1`: the compound was called inactive.
Same read-out and setting: the entry for `COC(=O)c1ccccc1O` is “inactive”.
On to `O=C(CCCCCCCCc1cccnc1)N1CCC(C=C(c2ccccc2)c2ccccc2)CC1`, for which the call was inactive.
Same read-out and setting: under `Cc1ccc(N)cc1O` stands “inactive”; under `C1N2CN3CN1CN(C2)C3`, “inactive”; under `CC[C@H](C)C(=O)O[C@H]1C[C@@H](C)C=C2C=C[C@H](C)[C@H](CC[C@@H]3C[C@@H](O)CC(=O)O3)[C@H]21`, “inactive”.
Turning to `O=C(O)CC(O)C(=O)O` (stereo not given), the outcome was inactive.
As to `O=C(NS(=O)(=O)/C=C/c1ccccc1)c1ccc(F)cc1Cl`, the outcome was inactive.
For the compound `CN(C)c1ccc(N=NS(=O)(=O)O)cc1`, the compound was classed as inactive.
Same read-out and setting: under `CC(=O)OCCC(C)C` stands “inactive”.
The same measure, in the same setting: the entry for `CC(C)(O)c1coc(S(=O)(=O)NC(=O)Nc2c3c(cc4c2CCC4)CCC3)c1` is “inactive”; for `CCCCC(CC)COC(=O)CCCCCCCCC(=O)OCC(CC)CCCC` (stereo not given) it is “inactive”; for `CC/C(=C\C(=N/O)C(N)=O)C(C)[N+](=O)[O-]` (stereo not given) it is “inactive”.
Turning to `CCCN(C1CCN(C(=O)C2CCNCC2)CC1)[C@@H]1CCc2ccc(OC)cc2C1`, the compound was classed as inactive.
On the same count and under the same terms, the entry for `C[C@](N)(Cc1ccc(O)c(O)c1)C(=O)O` is “inactive”; for `CCCC(=O)OCC` it is “inactive”.
Same read-out and setting: under `O=C1CCC(N2C(=O)c3ccccc3C2=O)C(=O)N1` (stereo not given) stands “inactive”; under `CCCCCCCCCCCCCCCO`, “inactive”.
Same read-out and setting: the entry for `CC[C@H]1OC(=O)[C@H](C)[C@@H](O[C@H]2C[C@@](C)(OC)[C@@H](O)[C@H](C)O2)[C@H](C)[C@@H](O[C@@H]2O[C@H](C)C[C@H](N(C)C)[C@H]2O)[C@](C)(O)C[C@@H](C)C(=O)[C@H](C)[C@@H](O)[C@]1(C)O` is “inactive”.
As to `CC(C)=CCCC(C)=CC=O`, the AC50 was 167 µM (active).
As for `O=C1OC(=O)C2C3C=CC(C3)C12` (stereo not given), the outcome was inactive.
Same read-out and setting: the entry for `CNCc1ccc(NC(=O)c2c[nH]c3c2C(=O)CCC3)cc1` is “inactive”; for `O=C(O)c1cc(N=Nc2ccc(S(=O)(=O)Nc3ccccn3)cc2)ccc1O` it is “inactive”; for `CCC(C)(C)C(=O)O[C@H]1C[C@@H](C)C=C2C=C[C@H](C)[C@H](CC[C@@H]3C[C@@H](O)CC(=O)O3)[C@H]21` it is “inactive”.
The same measure, in the same setting: the entry for `CCN(C(=O)c1cc(C)cc(OC[C@H](C)Nc2ccncc2)c1)C(C)C` is “inactive”; for `CC1(C)C(=O)N(Br)C(=O)N1Br` it is “inactive”.
Same read-out and setting: the entry for `Nc1cccc(N)c1` is “inactive”; for `COc1ccc2sc(C(=O)Nc3nnn[nH]3)c(OC(C)C)c2c1` it is “inactive”.
Take `CC(O)CN(CCN(CC(C)O)CC(C)O)CC(C)O` (stereo not given): the result was inactive.
Consider `Cc1c(-c2cccnc2)c2ccccc2n1CCCCC(=O)O`, for which the compound was classed as inactive.
On the same count and under the same terms, under `O=C(O)c1cccc(N(Cc2cccnc2)c2ccc(OC(F)F)c(OC(F)F)c2)c1` stands “inactive”.
On to `CCOC(=O)COc1ccc2c(c1)CC(NCC(O)c1cccc(Cl)c1)CC2` (stereo not given), for which the compound was called inactive.
Same read-out and setting: the entry for `CCOc1cccc(-n2cc(C(=O)N3CCN(c4cc(C(=O)O)c5ccccc5c4)CC3)nc2-c2ccc(C)cc2)c1` is “inactive”; for `Cc1ccc(O)cc1` it is “inactive”.
The same measure, in the same setting: under `CCOCCO` stands “inactive”; under `CCn1nc(Cc2ccccc2)cc1C1CCN(C[C@H]2C[C@H](N(C)[C@@H](C(=O)O)C(C)C)C[C@@H]2c2cccc(F)c2)CC1`, “inactive”.

These data come from PubChem BioAssay (EPA / NIEHS).
